The supplement of paper PMC11417369
Whole data set: some 25,000 sequences, median “ln(normalized median fluorescence intensity)” near 7.1, cut for the highest 2% near 10. The list comes from a sample in which the highest values are over-represented; it also holds similar and randomly drawn sequences.

These sequences were tested on PfSIP2 AP2 domain 1 (GST-tagged) (assay: gcPBM binding intensity (ln(normalized median fluorescence intensity)); higher = stronger DNA binding).
In short: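 Binding intensity is defined as the maximum Masliner-normalised natural-log median intensity across replicate spots for either probe orientation. It was measured on an Agilent 4 × 180k array of primer-extended double-stranded 36-bp intergenic genomic probes and negative controls, to which GST-tagged P. falciparum DNA-binding domains made in E. coli were applied for 1 h in 1× PBS with 1% milk, 0.2 mg/ml BSA, 0.5% salmon testes DNA and 0.03% Triton X-100. Detection was by Alexa488 anti-GST antibody and scanning at 488 nm.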

Row | Sequence | gcPBM binding intensity (ln)
1 | ATTATTAAAAATATGGGTACATATTATTGTTATATA [XGTACX_site1958] | 6.89
2 | TAAGTATAATATTGATGTACATATAATAACTTGTAT [XGTACX_site417] | 7.03
3 | ATATTTTTATTTAAATCACATCATTTTGTTTATTTG [CACACA_negctrl_site1056] | 6.95
4 | AAATAAAGAATATAAATACACACTTAAATATATATT [CACACA_site4007] | 6.73
5 | TATTAATTATAAGATGCATGTGCAAAAATATGTTCC [TGCATGCA_site51] | 7.6
6 | TTTATAAAGGGAAAGGTGCAAAAGGTGAAAGTTTTA | 10.8
7 | TTTTTTTTTTCTTAGGTGCAAAAAATAAGTATATAT [GTGCAC_site9394] | 10.1
8 | CCAACATGCCCACGCACACACAAAAAAAGCATGCAT [CACACA_site4217] | 7.23
9 | TATATATTGTTATATACACACATGTATTTAAAAAAT [CACACA_site5737] | 6.91
10 | GAAATTTTTAATGTGGTGCACAGGAAATTTTTTCTT | 11
11 | TAATTATAATAATAACGTACATATATAAAATGGTGA [XGTACX_site8434] | 7.21
12 | AATTAATTAAATTAATGTACACATATATTTGTATTC [XGTACX_site2341] | 7.14
13 | ATATTACACATATATGCACACATTGTAGTTATTTAT [CACACA_site8843] | 9.43
14 | GTTTGAATATATCAGGTGCATTTATAATTCATATGA | 10.5
15 | GAAGTAGATGGAAAAGTGCACTGTAATGGTTATATT | 10.3
16 | AGGTCTGTTTTATATTGTACATAAAAAGTGCACATG [XGTACX_site4529] | 11.4
17 | TTTTGTAATGTGAATATTTGTATATTATTTGTATAT [CACACA_negctrl_site1677] | 7.03
18 | TATTTAAAATAATAACAAAATTAACATAAATATATA [GTGCAC_negctrl_site472] | 6.82
19 | TTTTAAGATATAAATTAATACTTATATATATAGATA [CACACA_negctrl_site22] | 6.75
20 | TGTTTTGTTGTGTATTGTACTAATATAAATATATAA [XGTACX_site1852] | 7.41

Row | Sequence | gcPBM binding intensity (ln)
21 | TAAATTATAATATGCACACAAAATGTTATATTAAAA [CACACA_site376] | 7.01
22 | ATTTTCATGATAAAGGTGCAATTATTTTTATAAGAA | 10.8
23 | AAAAGACATTTTTTTTTATAAATACACACGTACGTG [TGCATGCA_negctrl_site281] | 6.95
24 | TTAAAAGAATATAATGCACACATTATTTTATTTTAT [CACACA_site3772] | 7.03
25 | AGTGTTTTTTATAAAGTGCAATATAAAAACAAAATG | 8.59
26 | TATATCTGTTTATATTGTACACATATATATATATAT [XGTACX_site714] | 9.28
27 | GGGTTTTTTATTAATACATGCATGGAAACGCACTAT [TGCATGCA_site1000] | 10.3
28 | AAATATAATAATAATTTAAGAATCTAATATTTTATA [CACACA_negctrl_site831] | 6.59
29 | TTTTATTCCTTCTTTGCACACGTTTAAAAATATATA [CACACA_site2899] | 8.04
30 | AAATAAAAAAAGAAACGTACATATATTGGTTTCGTC [XGTACX_site3510] | 6.96
31 | AAGGAAAAGTAAAGAAGTACTGTACCGCCAAAAAAA [XGTACX_site2607] | 6.98
32 | TTTTAACATATAAGTACACACATATAATCAATCATA [CACACA_site2325] | 7.25
33 | ACATATGAATATAATACACACTTGTATTATTAATAT [CACACA_site8546] | 6.85
34 | ATTCTAAATATCAGTGCACACATTTCTACGCAAAGT [CACACA_site474] | 9.9
35 | ACATATAAAATATATACACACATATAAATACATTAA [CACACA_site3867] | 7.06
36 | AGTATAAATAAATCATAAACATATATATATATATAT [GTGCAC_negctrl_site356] | 9.25
37 | ATATAATATTAGTGCACACACAAAAATGTACTAAAC [CACACA_site632] | 10.9
38 | AATGATATATTTAAATGTACACATGAAATATAATAT [XGTACX_site2678] | 7.06
39 | TCATAGGGGTAGAAGGTGCAATAAAAAAGAAGAAAA | 10.7
40 | TGAAGGTCAGTTCACAGTACCCAGTAACTCTACGGA [XGTACX_site2554] | 6.62

Row | Sequence | gcPBM binding intensity (ln)
41 | TTTTTTGTTAAACCGGTGCATATAAATATATATATA [GTGCAC_site9989] | 9.54
42 | AATATAATATAATGCACACATAAACAAAAAAAAAAT [CACACA_site1304] | 7.53
43 | TGATTATTATAATTTAGTACATAATATTTTATATAA [XGTACX_site6125] | 7.07
44 | AGGATTATATATTAATGTACCCGCGTTAATTTTTTT [XGTACX_site2878] | 6.82
45 | TATATATTAATATTTACACACATGCGCACCCATAAA [CACACA_site2410] | 12.1
46 | TAAGAAATTGAGCGCACACATACATCTGTGGGATGG [CACACA_site1548] | 6.71
47 | GCACCCTGTATGAATGCACACATTCATAGAATTGCT [CACACA_site5475] | 8.46
48 | TAAGAAATAAATAGTACACACATAGACACCCACCGA [CACACA_site1516] | 7.3
49 | CACCCACACCAACACACACACATATATATATATATA [CACACA_site362] | 9.74
50 | TATTAATATATAGTAGTGCAATAAAGATATACTGAA | 8.3
51 | TATTTATGCACGCGTGCACACACATATGAAAAAAGG [CACACA_site9090] | 10.4
52 | TTTTTTTCAATATTTGCACACGATTAAAATATTTAA [CACACA_site5266] | 7.28
53 | CCATGTCACAATTTTTCACACACAAAATTTATATAC [CACACA_site8628] | 7.39
54 | TGAACATATTAAAATTGTACATATGCACAATATGTA [XGTACX_site6801] | 7.44
55 | TTTTTATTTTTTTATTTCTTATCAAATAAAATATAT [XGTACX_negctrl_site537] | 6.84
56 | AGAAAAAAACAACATGCACACGCACCCACAAAAAAA [CACACA_site7908] | 10.2
57 | ATATAAATTGGCAATAGTACATAAAGGCATAGAAAG [XGTACX_site2674] | 7.31
58 | TACTATAAGATATATACACACAAGAAATACAAAACG [CACACA_site6764] | 7.53
59 | AAATAAATAAATATACGTACATATATATAATATATA [XGTACX_site5124] | 7.23
60 | TACATGTATAATATAATACACACTATATAATATACA [CACACA_site2239] | 6.92
